Structures can show the parent of a compound that is named as a salt. ± gives the standard deviation of the averaged measurements.
Columns and labels:
Assay in all cases: growth (OD600 after 10 h); higher = more growth (less inhibition)
[1] = test system: E. coli TESEC Alr+ wild-type control; conditions: compound 0.1 mM; raw OD600 reference: median of DMSO wells 0.241, cell-free background 0.041
Experimental: (§1)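 TESEC Mtb Alr E. coli, or the Alr+ wild-type control, in 384-well plates with Prestwick library compounds at 0.1 mM and 1% DMSO, across arabinose induction levels of 1E3 to 1E7 nM. Growth is read as OD600 after 10 h at 37 °C in triplicate biological replicates.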

E. coli TESEC Mtb Alr [2] = conditions: compound 0.1 mM
Experimental: as §1

E. coli TESEC Mtb Asd = conditions: compound 0.1 mM
Experimental: (§2)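 TESEC E. coli strains in which the native enzyme is deleted and replaced by arabinose-inducible Mtb Asd, DapB, CysH or TrpD, each grown in its selective medium. Strains were screened against the Prestwick library at 0.1 mM and 1% DMSO in 384-well format at low and high arabinose induction. Growth is read as OD600 after 10 h in triplicate.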

E. coli TESEC Mtb DapB = conditions: compound 0.1 mM
Experimental: as §2

[3] = test system: E. coli TESEC Alr+ wild-type control; conditions: compound 0.1 mM; raw OD600 reference: median of DMSO wells 0.49, cell-free background 0.052
Experimental: (§3)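 TESEC Mtb Alr E. coli (ΔaraC ΔtolC ΔentC Δalr ΔdadX, arabinose-inducible Mtb Alr) or the Alr+ wild-type control strain, grown in defined M9-fructose medium without D-alanine in 96-well plates with Prestwick library compounds at 0.1 mM and 1% DMSO. Low Alr induction is 0.1 µM arabinose and high induction is 10 mM arabinose.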

E. coli TESEC Mtb Alr [4] = conditions: compound 0.1 mM; remark: listed apart in the source
Experimental: as §3

[5] = arabinose 1000 nM, raw OD600 reference: median of DMSO wells 0.294, cell-free background 0.041
[6] = arabinose 10000 nM, raw OD600 reference: median of DMSO wells 0.264, cell-free background 0.041
[7] = arabinose 100000 nM, raw OD600 reference: median of DMSO wells 0.201, cell-free background 0.041
[8] = arabinose 1000000 nM, raw OD600 reference: median of DMSO wells 0.193, cell-free background 0.041
[9] = arabinose 10000000 nM, raw OD600 reference: median of DMSO wells 0.146, cell-free background 0.041
[10] = arabinose induction (level): High, raw OD600 reference: median of DMSO wells 0.331, cell-free background 0.041
[11] = arabinose induction (level): Low, raw OD600 reference: median of DMSO wells 0.417, cell-free background 0.041
[12] = arabinose induction (level): High, raw OD600 reference: median of DMSO wells […], cell-free background 0.041
[13] = arabinose induction (level): Low, raw OD600 reference: median of DMSO wells 0.227, cell-free background 0.041
[14] = arabinose 100 nM, raw OD600 reference: median of DMSO wells 0.413, cell-free background 0.052
[15] = arabinose 10000000 nM, raw OD600 reference: median of DMSO wells […], cell-free background 0.052

SMILES	growth [1]	growth (E. coli TESEC Mtb Alr [2]; [5])	growth (E. coli TESEC Mtb Alr [2]; [6])	growth (E. coli TESEC Mtb Alr [2]; [7])	growth (E. coli TESEC Mtb Alr [2]; [8])	growth (E. coli TESEC Mtb Alr [2]; [9])	growth (E. coli TESEC Mtb Asd; [10])	growth (E. coli TESEC Mtb Asd; [11])	growth (E. coli TESEC Mtb DapB; [12])	growth (E. coli TESEC Mtb DapB; [13])	growth [3]	growth (E. coli TESEC Mtb Alr [4]; [14])	growth (E. coli TESEC Mtb Alr [4]; [15])
CN(C)CCC=C1c2ccccc2COc2ccccc21 [Doxepin hydrochloride]	0.199 ± 0.018	0.245 ± 0.0099	0.262 ± 0.011	0.178 ± 0.0063	0.134 ± 0.0022	0.144 ± 0.0036	0.186 ± 0.034	0.326 ± 0.032	0.169 ± 0.013	0.182 ± 0.013	0.472 ± 0.033	0.41 ± 0.0055	0.342 ± 0.046
C#C[C@]1(O)CC[C@H]2[C@@H]3CCC4=CCCC[C@@H]4[C@H]3CC[C@@]21C [Lynestrenol]	0.237 ± 0.0046	0.297 ± 0.0055	0.266 ± 0.015	0.18 ± 0.033	0.164 ± 0.0081	0.15 ± 0.0066	0.312 ± 0.033	0.387 ± 0.039	0.174 ± 0.0039	0.198 ± 0.027	0.451 ± 0.013	0.394 ± 0.0051	0.289 ± 0.0077
Cc1cc2c(s1)Nc1ccccc1N=C2N1CCN(C)CC1 [Olanzapine]	0.207 ± 0.0059	0.286 ± 0.014	0.267 ± 0.0071	0.183 ± 0.015	0.158 ± 0.006	0.136 ± 0.0056	0.305 ± 0.043	0.457 ± 0.018	0.213 ± 0.029	0.249 ± 0.026	0.502 ± 0.029	0.403 ± 0.014	0.319 ± 0.01
CCOc1ccc(NC(C)=O)cc1 [Phenacetin]	0.243 ± 0.0043	0.2912 ± 0.0014	0.27 ± 0.0042	0.231 ± 0.028	0.1828 ± 0.0017	0.152 ± 0.0045	0.345 ± 0.083	0.413 ± 0.084	0.208 ± 0.019	0.224 ± 0.012	0.506 ± 0.071	0.411 ± 0.011	0.329 ± 0.019
CN(CCOc1ccc(CC2SC(=O)NC2=O)cc1)c1ccccn1 (stereo unspecified) [Rosiglitazone Hydrochloride]	0.142 ± 0.0027	0.177 ± 0.0057	0.168 ± 0.011	0.177 ± 0.0028	0.0847 ± 0.0029	0.112 ± 0.0041	0.184 ± 0.026	0.19 ± 0.023	0.177 ± 0.015	0.215 ± 0.028	0.327 ± 0.0092	0.266 ± 0.021	0.1 ± 0.016
CCCCC1C(=O)N(c2ccccc2)N(c2ccc(O)cc2)C1=O (stereo unspecified) [Oxyphenbutazone]	0.2 ± 0.01	0.255 ± 0.0043	0.262 ± 0.0047	0.211 ± 0.027	0.124 ± 0.0071	0.129 ± 0.004	0.366 ± 0.025	0.384 ± 0.047	0.204 ± 0.019	0.229 ± 0.044	0.436 ± 0.036	0.415 ± 0.0059	0.28 ± 0.0025
Cc1cccc(CN2CCN(C(c3ccccc3)c3ccc(Cl)cc3)CC2)c1 (stereo unspecified) [Meclozine dihydrochloride]	0.278 ± 0.0073	0.279 ± 0.011	0.302 ± 0.006	0.174 ± 0.023	0.129 ± 0.0042	0.185 ± 0.0054	0.207 ± 0.024	0.242 ± 0.0061	0.209 ± 0.0042	0.247 ± 0.021	0.427 ± 0.021	0.428 ± 0.031	0.143 ± 0.0093
COC(=O)CCc1ccc(OCC(O)CNC(C)C)cc1 (stereo unspecified) [Esmolol hydrochloride]	0.234 ± 0.014	0.295 ± 0.018	0.2542 ± 0.00042	0.218 ± 0.0079	0.195 ± 0.0068	0.129 ± 0.0016	0.242 ± 0.013	0.432 ± 0.022	0.195 ± 0.0058	0.227 ± 0.019	0.431 ± 0.019	0.405 ± 0.015	0.388 ± 0.021
CN(C/C=C/c1ccccc1)Cc1cccc2ccccc12 [Naftifine hydrochloride]	0.0432 ± 0.0006	0.0444 ± 0.001	0.04317 ± 0.00021	0.045 ± 0.0005	0.0437 ± 0.0015	0.0527 ± 0.00066	0.269 ± 0.035	0.313 ± 0.069	0.125 ± 0.008	0.133 ± 0.0053	0.374 ± 0.0058	0.266 ± 0.14	0.052 ± 0.0013
C=C1/C(=C\C=C2/CCC[C@]3(C)[C@@H]([C@H](C)CCCC(C)C)CC[C@@H]23)C[C@@H](O)C[C@@H]1O [Alfacalcidol]	0.0884 ± 0.006	0.0977 ± 0.004	0.051 ± 0.0012	0.143 ± 0.018	0.065 ± 0.0018	0.121 ± 0.002	0.219 ± 0.033	0.301 ± 0.066	0.234 ± 0.012	0.226 ± 0.018	0.146 ± 0.0019	0.4206 ± 0.0018	0.149 ± 0.023
CC(CN(C)C)CN1c2ccccc2CCc2ccccc21 (stereo unspecified) [Trimipramine maleate salt]	0.167 ± 0.0021	0.204 ± 0.012	0.3 ± 0.0057	0.184 ± 0.013	0.15 ± 0.0042	0.156 ± 0.0021	0.141 ± 0.019	0.267 ± 0.046	0.195 ± 0.035	0.219 ± 0.027	0.4285 ± 0.0016	0.395 ± 0.0065	0.337 ± 0.0056
CC(C(=O)O)c1ccc(C(=O)c2ccccc2)s1 (stereo unspecified) [Tiaprofenic acid]	0.22 ± 0.012	0.253 ± 0.021	0.246 ± 0.0058	0.201 ± 0.019	0.205 ± 0.0076	0.143 ± 0.006	0.386 ± 0.077	0.285 ± 0.099	0.182 ± 0.009	0.178 ± 0.015	0.502 ± 0.059	0.382 ± 0.02	0.35 ± 0.019
O=C(O)Cc1ccccc1Nc1c(Cl)cccc1Cl [Diclofenac sodium]	0.1279 ± 0.00065	0.137 ± 0.0017	0.132 ± 0.0064	0.149 ± 0.006	0.103 ± 0.004	0.131 ± 0.0017	0.172 ± 0.014	0.179 ± 0.01	0.166 ± 0.0086	0.172 ± 0.014	0.436 ± 0.0056	0.329 ± 0.037	0.214 ± 0.015
CCCCNc1c(C(=O)OCC)c(C)nc2c1cnn2CC [Tracazolate hydrochloride]	0.15 ± 0.017	0.203 ± 0.049	0.13 ± 0.037	0.197 ± 0.051	0.077 ± 0.031	0.168 ± 0.031	0.165 ± 0.017	0.179 ± 0.014	0.156 ± 0.0092	0.194 ± 0.0047	0.335 ± 0.024	0.366 ± 0.0077	0.186 ± 0.042
CC(=O)Oc1ccccc1C(=O)Oc1ccccc1C(=O)O [Acetylsalicylsalicylic acid]	0.253 ± 0.0046	0.275 ± 0.0063	0.266 ± 0.016	0.203 ± 0.011	0.181 ± 0.0064	0.142 ± 0.0078	0.325 ± 0.1	0.421 ± 0.069	0.19 ± 0.014	0.209 ± 0.0043	0.449 ± 0.04	0.4179 ± 0.0027	0.352 ± 0.023
Nc1nnc(-c2cccc(Cl)c2Cl)c(N)n1 [Lamotrigine]	0.14 ± 0.0084	0.206 ± 0.028	0.203 ± 0.0052	0.216 ± 0.014	0.21 ± 0.0054	0.179 ± 0.0078	0.236 ± 0.025	0.168 ± 0.019	0.213 ± 0.015	0.132 ± 0.0074	0.46 ± 0.021	0.413 ± 0.029	0.386 ± 0.029
O=C(Nc1cccc2c(=O)cc(-c3nnn[nH]3)oc12)c1ccc(OCCCCc2ccccc2)cc1 [Pranlukast]	0.23 ± 0.0033	0.238 ± 0.0077	0.196 ± 0.0094	0.227 ± 0.0058	0.144 ± 0.0097	0.178 ± 0.0095	0.236 ± 0.0051	0.238 ± 0.014	0.158 ± 0.014	0.195 ± 0.015	0.46 ± 0.0055	0.424 ± 0.0063	0.308 ± 0.013
